From PubChem BioAssay (Tox21)
Inconclusive results are not listed. Entries that show only a call come without a potency. Active and inactive are the calls of the source. Unless noted, the call rests on the fitted dose curve; in most records, active means well fitted curve in the direction sought with a large enough effect in the repeat runs; inconclusive means weak or mixed curves; inactive means no such curve, though single readings can be large; an effect the other way counts as inactive or inconclusive.

How the values were obtained:
[1] = qHTS assay to identify aromatase inhibitors - cell viability counter screen (AID 743084);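 further: cells stimulated with testosterone during compound exposure; nearly all actives have a fitted effect of over 55% in size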; further: potency means the concentration at half of the fitted maximal effect
[2] = target: Aryl hydrocarbon receptor (Homo sapiens) (UniProt P35869); test: qHTS assay to identify small molecule that activate the aryl hydrocarbon receptor (AhR) signaling pathway (AID 743085); further: nearly all actives have a fitted effect of over 15% in size; further: potency means the concentration at half of the fitted maximal effect;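 on activation: HG2L7.5c1 human HepG2 liver cells with stably integrated DRE-driven firefly reporter; series mostly up to about 70 µM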
Sequence of Aryl hydrocarbon receptor (Homo sapiens) (P35869 whole entry, looked up): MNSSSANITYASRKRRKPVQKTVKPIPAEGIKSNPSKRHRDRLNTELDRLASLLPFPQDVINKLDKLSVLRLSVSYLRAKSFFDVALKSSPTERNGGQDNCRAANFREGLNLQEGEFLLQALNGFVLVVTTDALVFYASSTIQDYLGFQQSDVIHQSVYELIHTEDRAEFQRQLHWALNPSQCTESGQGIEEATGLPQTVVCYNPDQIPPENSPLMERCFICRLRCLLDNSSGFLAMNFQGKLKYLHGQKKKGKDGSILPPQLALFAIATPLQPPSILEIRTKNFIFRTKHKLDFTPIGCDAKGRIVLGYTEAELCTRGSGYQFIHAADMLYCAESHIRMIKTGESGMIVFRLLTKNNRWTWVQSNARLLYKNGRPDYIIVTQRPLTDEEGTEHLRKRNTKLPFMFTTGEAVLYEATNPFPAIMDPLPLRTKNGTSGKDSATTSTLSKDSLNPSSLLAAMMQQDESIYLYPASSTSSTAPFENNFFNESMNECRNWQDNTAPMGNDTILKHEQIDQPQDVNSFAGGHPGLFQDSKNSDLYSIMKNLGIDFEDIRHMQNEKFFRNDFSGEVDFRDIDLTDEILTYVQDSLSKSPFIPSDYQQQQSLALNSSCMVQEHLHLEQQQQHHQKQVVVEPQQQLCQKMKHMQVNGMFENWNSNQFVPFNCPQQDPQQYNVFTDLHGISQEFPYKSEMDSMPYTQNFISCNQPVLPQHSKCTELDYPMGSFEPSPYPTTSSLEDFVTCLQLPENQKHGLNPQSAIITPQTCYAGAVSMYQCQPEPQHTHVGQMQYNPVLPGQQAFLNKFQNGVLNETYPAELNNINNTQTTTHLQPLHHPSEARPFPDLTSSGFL
Summary of the method: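 24 h compound exposure, 37C, HepG2-derived HG2L7.5c1 cells with DRE-responsive luciferase. Readouts: fluorescence viability, then luminescence at room temperature after 30 min.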

[3] = qHTS assay to identify small molecule that activate the aryl hydrocarbon receptor (AhR) signaling pathway - cell viability counter screen (AID 743086); further: nearly all actives have a fitted effect of over 45% in size; further: potency means the concentration at half of the fitted maximal effect
Summary of the method: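 Cytotoxicity counter screen: CellTiter-Fluor signal (30 min, 37 C) in 4000 HepG2 cells/well carrying the DRE-luciferase reporter, following 24 h compound exposure at 37 C.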

[4] = qHTS assay to identify small molecule antagonists of the peroxisome proliferator-activated receptor gamma (PPARg) signaling pathway - cell viability counter screen (AID 743194); further: nearly all actives have a fitted effect of over 55% in size
Summary of the method: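 Viability was measured as CellTiter-Glo luminescence in GeneBLAzer PPARg UAS-bla HEK293H cells. These cells had been exposed 17 h at 37 C to compounds together with rosiglitazone at 50 nM final, with the beta-lactamase readout taken in the same wells.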

[5] = qHTS assay for small molecule agonists of the antioxidant response element (ARE) signaling pathway (AID 743202; active means well fitted activation curve with a large enough effect in the signal ratio in the repeat runs, not every such curve was filed as active; the % refers to the signal ratio; further: potency means the concentration at half of the fitted maximal effect)
Summary of the method: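 Quantitative high-throughput format in HepG2 cells bearing an integrated ARE-beta-lactamase reporter. Compound exposure lasted 16 h at 37 C, and fluorescence was read 2 h after adding LiveBLAzer B/G substrate at room temperature.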

[6] = qHTS assay for small molecule agonists of the antioxidant response element (ARE) signaling pathway - cell viability counter screen (AID 743203; calls by dose curve; further: nearly all actives have a fitted effect of over 55% in size)
Summary of the method: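 Compounds in DMSO were pinned onto ARE-bla HepG2 cells plated 5 hrs earlier at 2,000 cells/well. Sixteen hours later at 37C/5% CO2, CellTiter-Glo was added and luminescence measured after 30 min at room temperature.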

[7] = qHTS assay for small molecule activators of the heat shock response signaling pathway - cell viability counter screen (AID 743209); further: nearly all actives have a fitted effect of over 50% in size; further: potency means the concentration at half of the fitted maximal effect
Summary of the method: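 Counter screen for cytotoxicity in HeLa HSE-bla reporter cells. Treatment was 5 h at 37 C; viability was detected by luminescent ATP assay (CellTiter-Glo) in the same wells as the beta-lactamase read.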

[8] = qHTS assay for small molecule activators of the heat shock response signaling pathway (AID 743210; active means well fitted activation curve with a large enough effect in the signal ratio in the repeat runs, with a control signal flat, not every such curve was filed as active; the % refers to the signal ratio;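 further: HeLa cells with beta-lactamase reporter driven by heat shock elements; series mostly up to about 63 µM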)
Summary of the method: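 HeLa HSE-bla cells, overnight plating; cpd in DMSO 5 h, 37 C; LiveBLAzer B/G FRET substrate 2.5 h RT; fluorescence intensity read.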

[9] = qHTS assay to identify small molecule agonists of the peroxisome proliferator-activated receptor delta (PPARd) signaling pathway - cell viability counter screen (AID 743211); further: nearly all actives have a fitted effect of over 55% in size; further: potency means the concentration at half of the fitted maximal effect
Summary of the method: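 Luminescent ATP viability assay (CellTiter-Glo, 30 min RT) in UAS-bla HEK293H cells carrying the PPAR delta reporter construct, 3000 cells/well, after a 17 h compound treatment at 37 C.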

[10] = target: Peroxisome proliferator-activated receptor delta (Homo sapiens) (UniProt Q03181); test: qHTS assay to identify small molecule agonists of the peroxisome proliferator-activated receptor delta (PPARd) signaling pathway (AID 743212; calls by dose curve)
Sequence of Peroxisome proliferator-activated receptor delta (Homo sapiens) (Q03181 whole entry, looked up): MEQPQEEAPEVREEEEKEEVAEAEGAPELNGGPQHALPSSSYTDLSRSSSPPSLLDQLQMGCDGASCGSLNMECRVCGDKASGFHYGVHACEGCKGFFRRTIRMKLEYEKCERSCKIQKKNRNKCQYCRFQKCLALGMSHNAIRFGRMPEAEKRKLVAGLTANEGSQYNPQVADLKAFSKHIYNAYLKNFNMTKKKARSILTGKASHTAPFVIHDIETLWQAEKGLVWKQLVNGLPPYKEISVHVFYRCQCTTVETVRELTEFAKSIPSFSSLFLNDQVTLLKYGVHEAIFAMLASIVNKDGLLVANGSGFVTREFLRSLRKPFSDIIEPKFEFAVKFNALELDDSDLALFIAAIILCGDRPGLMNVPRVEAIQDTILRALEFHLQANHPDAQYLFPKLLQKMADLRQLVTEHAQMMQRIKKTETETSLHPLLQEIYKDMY
Summary of the method: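 HEK293H PPARd-bla cells; 5 h preincubation 37 C/5% CO2; compound (DMSO) 37 C; LiveBLAzer B/G FRET substrate 2 h RT; fluorescence intensity.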

[11] = qHTS assay to identify small molecule antagonists of the peroxisome proliferator-activated receptor delta (PPARd) signaling pathway - cell viability counter screen (AID 743213); further: nearly all actives have a fitted effect of over 50% in size
Summary of the method: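 HEK293H PPARd UAS-bla cells, 5 h pre-incubation, compound + L165041 300 nM final, 17 h 37 C; B/G FRET substrate 2 h RT; then CellTiter-Glo 30 min RT, luminescence.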

[12] = target: Peroxisome proliferator-activated receptor delta (Homo sapiens) (UniProt Q03181); test: qHTS assay to identify small molecule antagonists of the peroxisome proliferator-activated receptor delta (PPARd) signaling pathway (AID 743215; active means well fitted inhibition curve with a large enough effect in the signal ratio in the repeat runs, not every such curve was filed as active; the % refers to the signal ratio;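 further: cells stimulated with agonist L165041 at 300 nM final during compound exposure; series mostly up to about 62 µM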)
Summary of the method: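 With L165041 present at 300 nM final, compounds were incubated 17 h at 37 C on PPARd UAS-bla HEK293H cells. A FRET-based beta-lactamase substrate was then applied for 2 h at room temperature and fluorescence intensity recorded.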

[13] = target: Bile acid receptor (Homo sapiens) (UniProt Q96RI1); test: qHTS assay to identify small molecule antagonists of the farnesoid-X-receptor (FXR) signaling pathway (AID 743217; active means well fitted inhibition curve with a large enough effect in the signal ratio in the repeat runs, not every such curve was filed as active; the % refers to the signal ratio)
Sequence of Bile acid receptor (Homo sapiens) (Q96RI1 whole entry, looked up): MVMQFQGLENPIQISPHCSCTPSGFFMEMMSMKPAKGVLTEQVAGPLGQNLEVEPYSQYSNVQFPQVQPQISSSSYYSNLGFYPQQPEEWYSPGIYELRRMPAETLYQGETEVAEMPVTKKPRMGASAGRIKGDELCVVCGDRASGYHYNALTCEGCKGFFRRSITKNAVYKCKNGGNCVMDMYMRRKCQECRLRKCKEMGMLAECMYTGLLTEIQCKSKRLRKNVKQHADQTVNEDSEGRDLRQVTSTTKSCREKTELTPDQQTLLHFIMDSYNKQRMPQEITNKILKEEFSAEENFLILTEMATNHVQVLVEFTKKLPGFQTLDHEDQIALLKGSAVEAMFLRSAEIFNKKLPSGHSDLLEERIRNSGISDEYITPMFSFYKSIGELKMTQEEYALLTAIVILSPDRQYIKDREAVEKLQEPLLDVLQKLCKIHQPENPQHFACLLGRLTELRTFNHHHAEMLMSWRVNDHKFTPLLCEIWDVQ
Summary of the method: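 In this cell-based antagonist screen, inhibition of CDCA-driven (50 uM final) UAS-beta-lactamase expression in HEK 293T cells was measured by FRET fluorescence following 16 h compound exposure at 37 °C.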

[14] = qHTS assay to identify small molecule agonists of the farnesoid-X-receptor (FXR) signaling pathway - cell viability counter screen (AID 743218); further: nearly all actives have a fitted effect of over 45% in size
Summary of the method: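 After 16 h at 37 C with test compounds, FXR-bla HEK 293T cells were given LiveBLAzer B/G substrate for 2 h at RT and then CellTiter-Glo; luminescence was taken after 30 min.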

[15] = target: Bile acid receptor (Homo sapiens) (UniProt Q96RI1); test: qHTS assay to identify small molecule agonists of the farnesoid-X-receptor (FXR) signaling pathway (AID 743220; active means well fitted activation curve with a large enough effect in the signal ratio in the repeat runs, not every such curve was filed as active; the % refers to the signal ratio)
Summary of the method: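 Beta-lactamase reporter under UAS control in GeneBLAzer FXR HEK 293T cells (5000/well) measured with LiveBLAzer FRET substrate after 2 h at room temperature. Compound exposure lasted 16 h at 37C.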

[16] = qHTS assay to identify small molecule antagonists of the farnesoid-X-receptor (FXR) signaling pathway - cell viability counter screen (AID 743221; active means well fitted cell-killing curve with a large enough effect in the repeat runs, not every such curve was filed as active; further: nearly all actives have a fitted effect of over 50% in size)
Summary of the method: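 In GeneBLAzer FXR-UAS-bla HEK 293T cells stimulated with 50 uM chenodeoxycholic acid (final), compounds acted for 16 h at 37 C. Viability was assessed afterwards by CellTiter-Glo luminescence.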

[17] = target: Vitamin D3 receptor (Homo sapiens) (UniProt P11473); test: qHTS assay to identify small molecule agonists of the vitamin D receptor (VDR) signaling pathway (AID 743222; calls by dose curve)
Sequence of Vitamin D3 receptor (Homo sapiens) (P11473 whole entry, looked up): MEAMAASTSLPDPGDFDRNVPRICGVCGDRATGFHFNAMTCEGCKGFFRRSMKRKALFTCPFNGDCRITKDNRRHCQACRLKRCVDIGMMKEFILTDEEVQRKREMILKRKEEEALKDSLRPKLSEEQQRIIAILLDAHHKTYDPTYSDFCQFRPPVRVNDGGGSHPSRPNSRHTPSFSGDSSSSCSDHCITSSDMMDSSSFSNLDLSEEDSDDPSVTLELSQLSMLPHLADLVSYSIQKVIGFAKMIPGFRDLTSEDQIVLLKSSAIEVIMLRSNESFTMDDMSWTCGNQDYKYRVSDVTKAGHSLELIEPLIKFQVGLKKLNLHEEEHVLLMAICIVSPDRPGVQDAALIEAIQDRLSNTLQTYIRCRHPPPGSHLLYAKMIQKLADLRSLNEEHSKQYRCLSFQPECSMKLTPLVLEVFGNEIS
Summary of the method: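 VDR-bla cells were seeded, left 4 h, treated with compounds in DMSO for 16 h, incubated 2 h at RT with B/G FRET substrate, and read for fluorescence.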

[18] = target: Vitamin D3 receptor (Homo sapiens) (UniProt P11473); test: qHTS assay to identify small molecule antagonists of the vitamin D receptor (VDR) signaling pathway (AID 743223; active means well fitted inhibition curve with a large enough effect in the signal ratio in the repeat runs, not every such curve was filed as active; the % refers to the signal ratio)
Summary of the method: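 Agonist 1alpha,25-dihydroxyvitamin D3 (3 nM in well) was added with each compound to VDR-bla cells preincubated 4 h. Cells stood 16 h at 37C, then FRET substrate 2 h at room temperature; fluorescence intensity recorded.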

[19] = target: Peroxisome proliferator-activated receptor gamma (Homo sapiens) (UniProt P37231); test: qHTS assay to identify small molecule antagonists of the peroxisome proliferator-activated receptor gamma (PPARg) signaling pathway (AID 743191; calls by dose curve; further: series mostly up to about 63 µM; nearly all actives have a fitted effect of over 30% in size)
Sequence of Peroxisome proliferator-activated receptor gamma (Homo sapiens) (P37231 whole entry, looked up): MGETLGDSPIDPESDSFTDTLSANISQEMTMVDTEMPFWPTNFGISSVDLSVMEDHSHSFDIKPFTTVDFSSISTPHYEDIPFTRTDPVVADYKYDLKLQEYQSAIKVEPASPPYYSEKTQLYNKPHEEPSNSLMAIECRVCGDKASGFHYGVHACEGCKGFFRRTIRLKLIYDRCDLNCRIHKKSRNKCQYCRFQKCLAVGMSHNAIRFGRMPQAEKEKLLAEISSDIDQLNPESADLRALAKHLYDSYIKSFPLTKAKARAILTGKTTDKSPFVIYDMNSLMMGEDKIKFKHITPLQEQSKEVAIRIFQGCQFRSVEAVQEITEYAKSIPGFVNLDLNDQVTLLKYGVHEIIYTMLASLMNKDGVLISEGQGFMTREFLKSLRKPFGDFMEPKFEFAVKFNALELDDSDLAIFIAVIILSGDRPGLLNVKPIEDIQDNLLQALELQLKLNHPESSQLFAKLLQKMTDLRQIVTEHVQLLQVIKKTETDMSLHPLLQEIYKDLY
Summary of the method: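 Beta-lactamase reporter under UAS control in HEK293H PPARg-bla cells; compound treatment 17 h at 37C. Read-out: fluorescence intensity after 1 h room-temperature incubation with LiveBLAzer B/G FRET substrate.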

O=C(CC(=O)c1ccccc1)c1ccccc1
Potency [1]: inactive
Potency [2]: 65.7 µM (active)
Potency [3]: inactive
Potency [4]: inactive
Potency [5]: 23.3 µM (active)
Potency [6]: inactive
Potency [7]: inactive
outcome [8]: inactive
Potency [9]: inactive
outcome [10]: inactive
Potency [11]: inactive
outcome [12]: inactive
outcome [13]: inactive
Potency [14]: inactive
outcome [15]: inactive
Potency [16]: inactive
outcome [17]: inactive
Potency [18]: inactive

O=C(O)c1cccc(N(Cc2cccnc2)c2ccc(OC(F)F)c(OC(F)F)c2)c1
Potency [1]: inactive
Potency [2]: inactive
Potency [3]: inactive
Potency [4]: inactive
Potency [6]: inactive
Potency [7]: inactive
outcome [8]: inactive
Potency [9]: inactive
Potency [11]: inactive
outcome [12]: inactive
Potency [14]: inactive
Potency [16]: inactive

C=CC(=O)OCCOC(=O)CCC(=O)O
Potency [1]: 61.1 µM (active)
Potency [2]: inactive
Potency [3]: inactive
Potency [19]: inactive
Potency [4]: inactive
Potency [6]: inactive
Potency [7]: inactive
outcome [8]: inactive
Potency [9]: inactive
Potency [11]: inactive
outcome [12]: inactive
outcome [13]: inactive
outcome [15]: inactive
Potency [16]: inactive
outcome [17]: inactive
Potency [18]: inactive

c1ccc(-c2nc[nH]c2-c2ccccc2)cc1
Potency [1]: inactive
Potency [2]: inactive
Potency [3]: inactive
Potency [19]: inactive
Potency [4]: inactive
Potency [6]: inactive
Potency [7]: inactive
outcome [8]: inactive
Potency [9]: inactive
outcome [10]: inactive
Potency [11]: inactive
outcome [12]: inactive
Potency [14]: inactive
Potency [16]: inactive
Potency [18]: inactive

O=C(O)Cc1sc(-c2ccccc2)nc1-c1ccc(Cl)cc1
Potency [1]: inactive
Potency [2]: 10.6 µM (active)
Potency [3]: inactive
Potency [4]: inactive
Potency [5]: inactive
Potency [6]: inactive
Potency [7]: inactive
outcome [8]: inactive
Potency [9]: inactive
outcome [10]: inactive
Potency [11]: inactive
outcome [12]: inactive
outcome [13]: inactive
Potency [14]: inactive
outcome [15]: inactive
Potency [16]: inactive
Potency [18]: inactive

Cc1cc(C)c(S(=O)(=O)O)cc1N=Nc1cc(S(=O)(=O)O)c2ccccc2c1O
Potency [1]: 24.3 µM (active)
Potency [2]: inactive
Potency [3]: 27.3 µM (active)
Potency [4]: inactive
Potency [6]: inactive
Potency [7]: inactive
outcome [8]: inactive
Potency [9]: inactive
outcome [10]: inactive
Potency [11]: inactive
outcome [12]: inactive
Potency [14]: inactive
Potency [16]: inactive
outcome [17]: inactive
Potency [18]: inactive

Oc1ccc2c(c1)OCO2
Potency [1]: inactive
Potency [2]: inactive
Potency [3]: inactive
Potency [4]: inactive
Potency [5]: inactive
Potency [6]: inactive
Potency [7]: inactive
outcome [8]: inactive
Potency [9]: inactive
Potency [11]: inactive
Potency [14]: inactive
outcome [17]: inactive

CCCCC(CC)COCCCN (stereo unspecified)
Potency [1]: inactive
Potency [2]: inactive
Potency [3]: inactive
Potency [4]: inactive
Potency [5]: inactive
Potency [6]: inactive
Potency [7]: inactive
Potency [9]: inactive
outcome [10]: inactive
Potency [11]: inactive
outcome [12]: inactive
Potency [16]: inactive

OCCC1CCCCN1 (stereo unspecified)
Potency [1]: inactive
Potency [2]: inactive
Potency [3]: inactive
Potency [4]: inactive
Potency [6]: inactive
Potency [7]: inactive
outcome [8]: inactive
Potency [9]: inactive
outcome [10]: inactive
Potency [11]: inactive
outcome [12]: inactive
outcome [13]: inactive
Potency [14]: inactive
outcome [15]: inactive
Potency [18]: inactive

C[C@@H](C1=C(CCN(C)C)Cc2ccccc21)c1ccccn1
Potency [1]: inactive
Potency [2]: inactive
Potency [3]: inactive
Potency [4]: inactive
Potency [6]: inactive
Potency [7]: inactive
outcome [8]: inactive
Potency [9]: inactive
outcome [10]: inactive
Potency [11]: inactive
outcome [12]: inactive
outcome [15]: inactive
Potency [16]: inactive
outcome [17]: inactive
Potency [18]: inactive

CCCCCCCC/C=C\CCCCCCCC(N)=O
Potency [1]: inactive
Potency [2]: inactive
Potency [3]: inactive
Potency [4]: inactive
Potency [5]: inactive
Potency [6]: inactive
Potency [7]: inactive
outcome [8]: inactive
Potency [9]: inactive
Potency [11]: inactive
outcome [12]: inactive
outcome [15]: inactive
Potency [16]: inactive
outcome [17]: inactive
Potency [18]: inactive

CCCCCC(CO)CCC (stereo unspecified)
Potency [1]: inactive
Potency [2]: inactive
Potency [3]: inactive
Potency [4]: inactive
Potency [5]: inactive
Potency [6]: inactive
Potency [7]: inactive
Potency [9]: inactive
outcome [12]: inactive
Potency [14]: inactive
Potency [16]: inactive
outcome [17]: inactive
Potency [18]: inactive

C=CC(=O)OCC(C)OCC(C)OCC(C)OC(=O)C=C (stereo unspecified)
Potency [1]: 48.6 µM (active)
Potency [2]: inactive
Potency [3]: inactive
Potency [4]: inactive
Potency [6]: inactive
Potency [7]: 15.5 µM (active)
Potency [9]: 49 µM (active)

O=S(=O)(O)c1ccc(O)c2ncccc12
Potency [1]: inactive
Potency [2]: inactive
Potency [3]: inactive
Potency [19]: inactive
Potency [4]: inactive
Potency [6]: inactive
Potency [7]: inactive
Potency [9]: inactive
Potency [11]: inactive
outcome [13]: inactive
outcome [15]: inactive
Potency [16]: inactive
outcome [17]: inactive

CC1(C)[C@H]2CC[C@]1(C)[C@H](O)C2
Potency [1]: inactive
Potency [2]: inactive
Potency [3]: inactive
Potency [4]: inactive
Potency [5]: inactive
Potency [6]: inactive
Potency [7]: inactive
outcome [8]: inactive
Potency [9]: inactive
outcome [10]: inactive
Potency [11]: inactive
Potency [14]: inactive
Potency [16]: inactive

Oc1ccc(O)c2c(O)cccc12
Potency [1]: inactive
Potency [2]: 12.1 µM (active)
Potency [3]: inactive
Potency [4]: inactive
Potency [6]: inactive
Potency [7]: inactive
Potency [9]: inactive
outcome [12]: inactive
Potency [14]: inactive
outcome [17]: inactive

CC(C)=CCCC(C)CC=O (stereo unspecified)
Potency [1]: inactive
Potency [2]: inactive
Potency [3]: inactive
Potency [4]: inactive
Potency [5]: inactive
Potency [6]: inactive
Potency [7]: inactive
Potency [9]: inactive
Potency [11]: inactive
outcome [13]: inactive
Potency [14]: inactive
outcome [15]: inactive
outcome [17]: inactive

NCCCOCCOCCOCCCN
Potency [1]: inactive
Potency [2]: inactive
Potency [3]: inactive
Potency [19]: inactive
Potency [4]: inactive
Potency [6]: inactive
Potency [7]: inactive
outcome [8]: inactive
Potency [9]: inactive
Potency [11]: inactive
Potency [14]: inactive
Potency [16]: inactive
outcome [17]: inactive

Cn1c(=O)c2c(ncn2CC(O)CO)n(C)c1=O (stereo unspecified)
Potency [1]: inactive
Potency [2]: inactive
Potency [3]: inactive
Potency [4]: inactive
Potency [5]: inactive
Potency [6]: inactive
Potency [7]: inactive
outcome [8]: inactive
Potency [9]: inactive
outcome [12]: inactive
Potency [16]: inactive
outcome [17]: inactive
